Reference: PubChem BioAssay AID1159580 (chemical genetic matrix, 2015)
Among all 5,500 compounds or so, about 2,000 (36%) were called active. Not shown: some 18% with an inconclusive outcome. Rule as the data show it: active = normalized growth mostly below about 0.91 (no sharp cut-off); inconclusive = no clear call, values can overlap the other calls; inactive = mostly above about 0.92. The list shows a part of the results.

Experiment: chemical genetic growth profiling, strain panel (AID 1159580);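 also: tested at 20 µM; growth read once vehicle control cultures reached saturation at 30 °C; 1 = growth at the plate median or of vehicle wells; lower values mean less growth of the strain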
Settings: S. cerevisiae deletion strains, growth OD

Measured: normalized growth

O=C(O)C1C(O)CCC2CN3CCc4c([nH]c5ccccc45)C3CC21 (configuration not stated)
inactive: locus YAL013W, strain DEP1, active compounds read low 1.03 | locus YBR021W, strain FUR4, active compounds read low 0.972 | locus YBR229C, strain ROT2, active compounds read low 1 | locus YCL029C, strain bik1, active compounds read low 1.03 | locus YDL035C, strain GPR1, active compounds read low 1 | locus YDL074C, strain BRE1, active compounds read low 1.02 | locus YDL101C, strain DUN1, active compounds read low 1.02 | locus YDL185W, strain tfp1, active compounds read low 1.01 | locus YDL192W, strain arf1, active compounds read low 1 | locus YDR101C, strain arx1, active compounds read low 1.01 | locus YDR150W, strain NUM1, active compounds read low 1.01 | locus YDR162C, strain NBP2, active compounds read low 1.03 | locus YDR318W, strain mcm21, active compounds read low 1 | locus YDR388W, active compounds read low 1.01 | locus YDR502C, strain sam2, active compounds read low 1.02 | locus YEL061C, strain CIN8, active compounds read low 1.01 | locus YER110C, active compounds read low 1.02 | locus YER155C, strain BEM2, active compounds read low 1.02 | locus YER167W, strain BCK2, active compounds read low 1.02 | locus YGL078C, strain dbp3, active compounds read low 1.01 | locus YGL086W, strain mad1, active compounds read low 1.02 | locus YGL248W, strain PDE1, active compounds read low 1.01 | locus YGR135W, strain pre9, active compounds read low 0.996 | locus YGR252W, strain gcn5, active compounds read low 0.951 | locus YHR030C, strain SLT2, active compounds read low 1.01 | locus YHR079C, strain IRE1 (second series), active compounds read low 1.01 | locus YHR094C, strain hxt1, active compounds read low 1.02 | locus YHR129C, strain ARP1, active compounds read low 1.01 | locus YHR200W, strain rpn10, active compounds read low 1.02 | locus YIL066C, strain RNR3, active compounds read low 1.01 | locus YIL073C, strain SPO22, active compounds read low 0.988 | locus YIL125W, strain kgd1, active compounds read low 1.01 | locus YIR030C, strain dcg1, active compounds read low 1.01 | locus YJL095W, strain BCK1, active compounds read low 1.03 | locus YJL134W, strain LCB3, active compounds read low 1.02 | locus YJL168C, strain set2, active compounds read low 1.01 | locus YJL187C, strain SWE1 (second series), active compounds read low 1.01 | locus YJR043C, strain POL32, active compounds read low 1.02 | locus YJR075W, strain HOC1, active compounds read low 1.04 | locus YKL009W, strain mrt4, active compounds read low 1.03 | locus YKL068W, active compounds read low 1.01 | locus YKL085W, strain MDH1 (second series), active compounds read low 0.998 | locus YKL085W, strain MDH1, active compounds read low 0.998 | locus YKR001C, strain vps1, active compounds read low 1.01 | locus YLR039C, strain RIC1, active compounds read low 1.06 | locus YLR058C, strain SHM2, active compounds read low 1.01 | locus YLR102C, strain apc9, active compounds read low 1.02 | locus YLR262C, strain YPT6, active compounds read low 1.06 | locus YLR268W, strain sec22, active compounds read low 1.03 | locus YLR330W, strain CHS5, active compounds read low 1.01 | locus YLR342W, strain FKS1 (second series), active compounds read low 1.05 | locus YLR371W, strain rom2, active compounds read low 1.02 | locus YLR418C, strain cdc73, active compounds read low 0.986 | locus YML016C, strain PPZ1, active compounds read low 1.01 | locus YML032C, strain rad52, active compounds read low 1.01 | locus YML124C, strain tub3, active compounds read low 1.01 | locus YMR078C, strain ctf18, active compounds read low 1.01 | locus YMR223W, strain ubp8, active compounds read low 0.988 | locus YMR263W, strain SAP30, active compounds read low 1.03 | locus YMR307W, strain GAS1, active compounds read low 1.02 | locus YNL067W, strain RPL9B, active compounds read low 1.03 | locus YNL233W, strain BNI4, active compounds read low 1.02 | locus YNL250W, strain rad50, active compounds read low 1.02 | locus YNL271C, strain bni1, active compounds read low 1.01 | locus YNL298W, strain CLA4, active compounds read low 1.02 | locus YNL307C, strain MCK1, active compounds read low 1.02 | locus YNL322C, strain KRE1, active compounds read low 1.01 | locus YNR052C, strain pop2, active compounds read low 1 | locus YOL012C, strain htz1 1.58 | locus YOL147C, strain pex11, active compounds read low 1.02 | locus YOR061W, strain CKA2, active compounds read low 1.01 | locus YOR069W, strain VPS5, active compounds read low 1.01 | locus YOR136W, strain idh2, active compounds read low 1.02 | locus YOR144C, strain elg1, active compounds read low 1.01 | locus YOR184W, strain ser1, active compounds read low 1.03 | locus YOR316C, strain cot1, active compounds read low 1.02 | locus YPL055C, strain LGE1, active compounds read low 1.03 | locus YPR119W, strain clb2, active compounds read low 1.01 | locus YPR141C, strain kar3, active compounds read low 1.01 | locus YPR163C, strain tif3, active compounds read low 1.01 | locus YPR167C, strain met16, active compounds read low 0.999 | strain wtn01, active compounds read low 1.02
